In PubChem BioAssay (Tox21):
Inconclusive results are not listed. Active and inactive are the calls of the source. Calls come from the whole dose curve; as a rule, active = well fitted cell-killing curve with a large enough effect in the repeat runs; inconclusive = weak or mixed curves, or effect the other way; inactive = flat fitted curve, though single readings scatter.

Assay: qHTS assay to identify small molecule antagonists of the estrogen receptor alpha (ER-alpha) signaling pathway using the BG1 cell line in the presence of 0.1 nM 17-beta-estradiol - cell viability counter screen (AID 1259241); note: nearly all actives have a fitted effect of over 40% in size
Conditions: VM7Luc4E2 (BG1) viability, CellTiter-Fluor protease, 22 h, 0.1 nM estradiol agonist added; series mostly up to 92.4 µM; activity change, negative = cytotoxicity: at the top concentration
From the text: National Center for Advancing Translational Sciences [NCATS]
NIH Chemical Genomics Center [NCGC]
U.S. Environmental Protection Agency [EPA]
National Institutes of Environmental Health Sciences [NIEHS]
National Toxicology Program [NTP]
U.S. Food and Drug Administration [FDA]
Estrogen receptor (ER), a member of the nuclear hormone receptor plays an important role in development, metabolic homeostasis and reproduction. Two subtypes of ER, ER-alpha and ER-beta, have similar expression patterns with some uniqueness in both types. Endocrine disrupting chemicals (EDCs) and their interactions with steroid hormone receptors like ER causes disruption of normal endocrine function. Therefore, it is important to understand the effect of environmental chemicals in ER signaling pathway. For identifying ER antagonists, VM7Luc4E2 cell line was used to screen against Tox21 compound libraries.
VM7Luc4E2 cell line (provided by Denison MS, University of California) endogenously express full-length ER-alpha and is stably transfected with a plasmid containing four estrogen responsive elements (ERE) upstream of a luciferase reporter gene. The current screening for identification of ER-alpha inhibitors against Tox21 compound libraries used lower concentration (0.1 nM) of 17beta-Estradiol as a stimulator. The cytotoxicity of the Tox21 compound libraries against VM7Luc4E2 cell line was tested by measuring live-cell protease activity using CellTiter-Fluor assay in the same wells.
Tox21 Assay Protocol Summary:
VM7Luc4E2 cells were cultured in phenol red free assay medium containing 10% charcoal stripped FBS for 5 days prior to the assay. The cells were dispensed at 4,000 cells/well in 4 uL of assay medium into white wall/solid-bottom 1536-well plates (Corning Life Sciences, Corning, NY) using a Multidrop Combi (ThermoFisher Scientific, Waltham, MA) dispenser. After the assay plates were incubated at 37C and 5% CO2 for 24 hr, 23 nL of compounds dissolved in DMSO, positive controls or DMSO only was transferred to the assay plates by a Pintool station (Kalypsys, San Diego, CA). The transfer of compounds was followed by the addition of 1 uL of 0.1 nM (final concentration) agonist (17beta-Estradiol)/assay medium using a Flying Reagent Dispenser (FRD, Aurora Discovery, San Diego, CA). The plates were incubated at 37C and 5% CO2 for 22 hr. For cytotoxicity assay, 1 uL of CellTiter-Fluor reagent (Promega Corporation, Madison, WI) was added to each well using the FRD and after 30 min incubation at 37C and 5% CO2, The fluorescence intensity was measured using ViewLux plate reader (PerkinElmer, Shelton, CT).
% is set by controls: 0 for no effect and ±100 for the full control effect; potency is the fitted concentration of half-maximal effect.

Compound	activity change, negative = cytotoxicity	Potency
COC(=O)CCS	0% (inactive)	
C[C@@H](CN(C)C)CN1c2ccccc2Sc2ccccc21	0.11% [at 42.5 µM] (inactive)	
Oc1ccc(Cl)c2cccnc12	-11.2% [at 42.5 µM] (inactive)	
OC[C@H]1O[C@@H](n2cnc3c(=S)nc[nH]c32)[C@H](O)[C@@H]1O	-1.02% [at 42.5 µM] (inactive)	
C=CC(C)(CCC=C(C)C)OC(=O)CC(C)C (stereo not given)	-0.131% (inactive)	
O=C(O)c1ccc(OCCCOc2ccc(C(=O)O)cc2)cc1	2.86% [at 42.5 µM] (inactive)	
COc1ccccc1N1CCN(CC(O)COc2cccc3ccccc23)CC1 (stereo not given)	-11.9% [at 42.5 µM] (inactive)	
CC1=C(Br)C(=O)C(Br)=C/C1=C(/c1ccccc1S(=O)(=O)O)c1cc(Br)c(O)c(Br)c1C		18.6 µM (active)
CCCC(C(=O)OCCN(CC)CC)(c1ccccc1)c1ccccc1	-16.1% [at 42.5 µM] (inactive)	
Cc1cc(O)c(C)c(C)c1O	0.753% [at 42.5 µM] (inactive)	
N#[N+]c1ccc2c(S(=O)(=O)[O-])cccc2c1O	-6.62% (inactive)	
O=C1NC(=O)c2cc([N+](=O)[O-])ccc21	12% (inactive)	
O=C(OCC(O)CO)c1ccccc1Nc1ccnc2cc(Cl)ccc12 (stereo not given)	-10.7% [at 42.5 µM] (inactive)	
CC(C)Nc1cccnc1N1CCN(C(=O)c2cc3cc(NS(C)(=O)=O)ccc3[nH]2)CC1	1.95% [at 42.5 µM] (inactive)	
CCCCCCC(C)(C)C(=O)O	0.814% (inactive)	
CN(C)CCN1C(=O)c2ccccc2N(C)c2ccccc21	-3.23% [at 42.5 µM] (inactive)	
CCOC(=O)/C=C/C(=O)OCC	-0.842% (inactive)	
CN1CCCN=C1COC(=O)C(O)(c1ccccc1)C1CCCCC1 (stereo not given)	-11.4% [at 42.5 µM] (inactive)	
CC1(C)[C@@H](OC(=O)CCC(=O)O)CC[C@]2(C)[C@H]3C(=O)C=C4[C@@H]5C[C@@](C)(C(=O)O)CC[C@]5(C)CC[C@@]4(C)[C@]3(C)CC[C@@H]12	-1.03% [at 42.5 µM] (inactive)	
CC(C)C(O)(c1ccc(OC(F)(F)F)cc1)c1cncnc1 (stereo not given)	17.9% (inactive)	

Compound	activity change, negative = cytotoxicity	Potency
O=C(O)CCCCCCCCCCCBr	5.19% (inactive)	
OCCOCC#CCOCCO	1.28% (inactive)	
O=C=Nc1cccc(C(F)(F)F)c1	0% (inactive)	
C=C(C)CCCC(C)CCO (stereo not given)	4.46% (inactive)	
CC(=O)Nc1ccc(C)cc1C	7.8% (inactive)	
CC(CN(C)C)C(C)(O)Cc1ccc(Cl)cc1 (stereo not given)	0.198% [at 42.5 µM] (inactive)	
C1COC1	6.68% (inactive)	
CC(C)=CC(=O)C=C(C)C	-3.32% (inactive)	
c1cc(N(CC2CO2)CC2CO2)ccc1Cc1ccc(N(CC2CO2)CC2CO2)cc1 (stereo not given)	-15% (inactive)	
CCCCCCCCC(CCCCCC)C(=O)O (stereo not given)	-11.1% (inactive)	
CC(=O)Oc1ccc([N+](=O)[O-])cc1CCl		54.5 µM (active)
Cc1ccccc1S	2.52% [at 42.5 µM] (inactive)	
CO/N=C(/C(=O)N[C@@H]1C(=O)N2C(C(=O)O)=C(COC(N)=O)CS[C@H]12)c1ccco1	0% (inactive)	
Cc1ccccc1N=C(N)Nc1ccccc1C	-11.4% (inactive)	
COc1cc(N)c(Cl)cc1C(=O)NC1CCN(CCCOc2ccc(F)cc2)CC1OC (stereo not given)	-22.1% [at 42.5 µM] (inactive)	
CCOC(=O)c1ccc(O)c(O)c1	2.94% [at 42.5 µM] (inactive)	
C[C@@]12CCC[C@H]1[C@@H]1CC[C@H]3C[C@@H](O)CC[C@]3(C)[C@H]1CC2	5.55% [at 42.5 µM] (inactive)	
C=C(C)C(=O)OCCCCCCCCCCCCC	-13.3% (inactive)	
Oc1c(I)cc(I)c2cccnc12	-9.19% [at 42.5 µM] (inactive)	
O=Cc1c2ccccc2c(Cl)c2ccccc12	-1.9% [at 42.5 µM] (inactive)	
